Experimental data reported in the supplement of paper PMC10849652.
The full data set covers some 7,900 targets. This sample favours those with a hit. About 0.6% of all pairs of compound and target were hits.

Experiments:
Assay in all cases: log2 fold change, soluble protein after heating vs DMSO (PISA); higher = thermal stabilisation; K562 cells, 10 uM, 30 min; active = over 0.2 and 3.5 SD of the protein, either way, in both replicates (recomputed)
bafetinib = compound: Cc1ccc(NC(=O)c2ccc(CN3CC[C@H](N(C)C)C3)c(C(F)(F)F)c2)cc1Nc1nccc(-c2cncnc2)n1 [bafetinib]
In short: (§1)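 K562 cells at 2×10^6 cells/mL were treated with 10 μM compound for 30 min. Aliquots were heated for 3 min across 48°C-58°C, pooled, and extracted in PBS with 0.5% NP-40 at 4°C; soluble protein was the supernatant after 21,000xg for 90 min. Soluble protein was quantified by TMTpro 16plex LC-MS/MS with channel sums equalised, and reported as log2 fold change in thermal stability against DMSO controls, with values from duplicates.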

[1] = compound: Cc1cccc(CC(=O)N2CCc3c2ccc(-c2cn(C)c4ncnc(N)c24)c3F)n1
In short: as §1

nilotinib = compound: Cc1cn(-c2cc(NC(=O)c3ccc(C)c(Nc4nccc(-c5cccnc5)n4)c3)cc(C(F)(F)F)c2)cn1 [nilotinib]
In short: as §1

[2] = compound: Cc1nc(Nc2n[nH]c3c2CN(C(=O)N[C@H](CN(C)C)c2ccccc2)C3(C)C)c2sccc2n1
In short: as §1

dasatinib = compound: Cc1nc(Nc2ncc(C(=O)Nc3c(C)cccc3Cl)s2)cc(N2CCN(CCO)CC2)n1 [dasatinib]
In short: as §1

[3] = compound: Cc1ncc(-c2ccnc(Nc3ccc(S(C)(=O)=O)cc3)n2)n1C(C)C
In short: as §1

[4] = compound: Cn1cc(-c2ccc3c(c2)CCN3C(=O)Cc2cccc(C(F)(F)F)c2)c2c(N)ncnc21
In short: as §1

[5] = compound: Cn1cc(-c2ccc3nnc(C(F)(F)c4ccc5ncccc5c4)n3n2)cn1
In short: as §1

tipifarnib = compound: Cn1cncc1[C@@](N)(c1ccc(Cl)cc1)c1ccc2c(c1)c(-c1cccc(Cl)c1)cc(=O)n2C [tipifarnib]
In short: as §1

mubritinib = compound: FC(F)(F)c1ccc(/C=C/c2nc(COc3ccc(CCCCn4ccnn4)cc3)co2)cc1 [mubritinib]
In short: as §1

Measured: log2 fold change

NFATC3 (UniProt Q12968)
inactive: bafetinib 0.041 | [1] -0.064 | nilotinib -0.121 | [2] -0.316 | dasatinib -0.042 | [3] -0.3 | [4] -0.073 | [5] 0.191 | tipifarnib 0.01 | mubritinib -0.01

MOB3B (UniProt Q86TA1)
Sequence of UniProt Q86TA1 (Q86TA1 whole entry, looked up): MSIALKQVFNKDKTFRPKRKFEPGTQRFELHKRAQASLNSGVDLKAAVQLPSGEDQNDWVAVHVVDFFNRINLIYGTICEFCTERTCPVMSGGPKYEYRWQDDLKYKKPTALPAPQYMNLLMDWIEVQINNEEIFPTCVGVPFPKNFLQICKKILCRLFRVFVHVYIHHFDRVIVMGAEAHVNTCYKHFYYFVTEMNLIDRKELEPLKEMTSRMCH
inactive: bafetinib -0.023 | [1] 0.034 | nilotinib -0.168 | [2] -0.397 | [3] 0.032 | [4] 0.222 | tipifarnib 0.01 | mubritinib 0.109

OXR1 (UniProt Q8N573)
Sequence of UniProt Q8N573 (Q8N573 whole entry, looked up): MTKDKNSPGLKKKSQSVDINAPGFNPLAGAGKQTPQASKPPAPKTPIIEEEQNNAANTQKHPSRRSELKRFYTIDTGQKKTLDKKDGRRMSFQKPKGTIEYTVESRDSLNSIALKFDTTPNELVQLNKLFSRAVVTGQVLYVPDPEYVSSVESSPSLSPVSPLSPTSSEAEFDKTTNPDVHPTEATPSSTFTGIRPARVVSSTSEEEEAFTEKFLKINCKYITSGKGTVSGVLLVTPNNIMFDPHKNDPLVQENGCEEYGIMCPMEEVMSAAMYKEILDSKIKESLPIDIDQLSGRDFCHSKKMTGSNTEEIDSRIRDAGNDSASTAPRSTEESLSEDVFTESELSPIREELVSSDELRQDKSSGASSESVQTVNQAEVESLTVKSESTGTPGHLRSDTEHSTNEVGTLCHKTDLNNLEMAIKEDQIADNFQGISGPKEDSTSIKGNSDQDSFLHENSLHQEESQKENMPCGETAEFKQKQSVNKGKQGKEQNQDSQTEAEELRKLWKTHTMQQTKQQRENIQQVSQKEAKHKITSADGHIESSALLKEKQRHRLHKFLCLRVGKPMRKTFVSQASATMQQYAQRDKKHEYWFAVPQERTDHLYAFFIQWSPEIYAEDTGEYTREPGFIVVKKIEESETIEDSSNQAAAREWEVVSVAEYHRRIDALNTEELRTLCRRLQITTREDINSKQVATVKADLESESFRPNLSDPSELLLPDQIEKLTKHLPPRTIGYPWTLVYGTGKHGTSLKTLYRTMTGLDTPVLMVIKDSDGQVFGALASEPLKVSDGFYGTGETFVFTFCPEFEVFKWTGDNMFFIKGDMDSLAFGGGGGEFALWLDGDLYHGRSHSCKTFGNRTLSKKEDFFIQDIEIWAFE
inactive: bafetinib -0.098 | [1] -0.063 | nilotinib 0.079 | [2] -0.004 | dasatinib -0.034 | [3] -0.023 | [4] 0.081 | [5] 0.013 | tipifarnib -0.038 | mubritinib 0.05

MTHFD1, A0A384N5Y3
Sequence of MTHFD1, A0A384N5Y3 (A0A384N5Y3 whole entry, looked up): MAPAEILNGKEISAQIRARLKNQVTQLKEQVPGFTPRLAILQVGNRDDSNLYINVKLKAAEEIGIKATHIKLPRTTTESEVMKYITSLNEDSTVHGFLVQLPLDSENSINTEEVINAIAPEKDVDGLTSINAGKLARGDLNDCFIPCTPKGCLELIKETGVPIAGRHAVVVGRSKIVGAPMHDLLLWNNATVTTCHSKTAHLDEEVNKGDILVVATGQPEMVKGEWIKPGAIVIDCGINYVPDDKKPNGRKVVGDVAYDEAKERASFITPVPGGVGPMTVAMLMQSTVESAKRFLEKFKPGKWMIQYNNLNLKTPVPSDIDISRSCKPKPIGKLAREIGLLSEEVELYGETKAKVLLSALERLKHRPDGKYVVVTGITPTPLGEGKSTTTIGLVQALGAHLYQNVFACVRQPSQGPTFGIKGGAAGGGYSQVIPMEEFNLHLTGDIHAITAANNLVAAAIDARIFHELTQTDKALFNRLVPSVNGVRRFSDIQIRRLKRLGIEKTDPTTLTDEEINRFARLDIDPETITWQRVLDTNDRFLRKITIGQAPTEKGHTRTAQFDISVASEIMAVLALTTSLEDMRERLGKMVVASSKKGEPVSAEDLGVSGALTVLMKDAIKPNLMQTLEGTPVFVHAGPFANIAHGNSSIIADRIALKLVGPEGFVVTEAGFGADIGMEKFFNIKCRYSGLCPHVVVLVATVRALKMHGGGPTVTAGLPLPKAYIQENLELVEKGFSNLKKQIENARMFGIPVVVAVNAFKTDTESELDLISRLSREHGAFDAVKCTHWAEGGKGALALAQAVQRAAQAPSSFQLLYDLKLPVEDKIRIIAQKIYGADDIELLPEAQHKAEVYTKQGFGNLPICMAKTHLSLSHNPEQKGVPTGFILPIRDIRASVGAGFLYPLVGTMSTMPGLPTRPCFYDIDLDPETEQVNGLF
inactive: bafetinib 0.099 | [1] -0.055 | nilotinib 0.239 | [2] -0.099 | dasatinib -0.153 | [3] -0.031 | [4] 0.087 | [5] -0.008 | tipifarnib -0.146 | mubritinib 0.107

MSL1 (UniProt Q68DK7)
inactive: bafetinib -0.056 | [1] 0.172 | nilotinib 0.004 | [2] 0.068 | dasatinib 0.014 | [3] -0.042 | [5] -0.019 | tipifarnib -0.065 | mubritinib 0.148

NCAPG (UniProt Q9BPX3)
Sequence of UniProt Q9BPX3 (Q9BPX3 whole entry, looked up): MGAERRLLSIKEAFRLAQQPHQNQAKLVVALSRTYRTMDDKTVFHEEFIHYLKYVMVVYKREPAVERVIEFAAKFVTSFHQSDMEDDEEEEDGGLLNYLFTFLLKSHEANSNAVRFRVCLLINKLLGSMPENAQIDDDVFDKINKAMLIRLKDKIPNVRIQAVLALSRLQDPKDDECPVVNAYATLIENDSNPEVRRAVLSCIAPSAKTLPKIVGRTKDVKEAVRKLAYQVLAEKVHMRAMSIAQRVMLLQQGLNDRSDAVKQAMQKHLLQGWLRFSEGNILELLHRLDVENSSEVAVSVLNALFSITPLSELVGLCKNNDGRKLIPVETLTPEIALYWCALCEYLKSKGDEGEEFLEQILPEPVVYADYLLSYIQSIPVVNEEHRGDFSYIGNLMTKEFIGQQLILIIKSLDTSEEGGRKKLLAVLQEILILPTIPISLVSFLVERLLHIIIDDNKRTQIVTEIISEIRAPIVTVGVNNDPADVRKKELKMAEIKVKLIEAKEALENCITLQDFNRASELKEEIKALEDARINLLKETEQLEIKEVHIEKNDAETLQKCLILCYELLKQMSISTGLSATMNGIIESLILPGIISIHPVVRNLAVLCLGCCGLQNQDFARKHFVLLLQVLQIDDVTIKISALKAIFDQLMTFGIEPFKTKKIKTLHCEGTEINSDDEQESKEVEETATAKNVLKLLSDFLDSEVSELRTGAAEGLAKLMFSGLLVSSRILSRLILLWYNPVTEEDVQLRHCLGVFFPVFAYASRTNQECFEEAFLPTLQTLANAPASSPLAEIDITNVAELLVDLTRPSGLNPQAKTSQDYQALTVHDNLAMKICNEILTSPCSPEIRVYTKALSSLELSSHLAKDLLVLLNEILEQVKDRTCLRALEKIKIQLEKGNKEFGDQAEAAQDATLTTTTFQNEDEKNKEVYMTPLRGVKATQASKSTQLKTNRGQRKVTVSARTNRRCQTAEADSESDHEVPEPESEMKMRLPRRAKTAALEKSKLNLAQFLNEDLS
inactive: bafetinib 0.076 | [1] 0.06 | nilotinib -0.032 | [2] -0.07 | dasatinib -0.085 | [3] 0.065 | [4] -0.016 | [5] 0.012 | tipifarnib -0.142 | mubritinib -0.003

MRPL47 (UniProt Q9HD33)
inactive: bafetinib 0.264 | [1] -0.263 | nilotinib -0.124 | [2] 0.118 | dasatinib 0.016 | [3] 0.073 | [4] -0.174 | [5] -0.085 | tipifarnib 0.103 | mubritinib -0.029

MITD1 (UniProt Q8WV92)
Sequence of UniProt Q8WV92 (Q8WV92 whole entry, looked up): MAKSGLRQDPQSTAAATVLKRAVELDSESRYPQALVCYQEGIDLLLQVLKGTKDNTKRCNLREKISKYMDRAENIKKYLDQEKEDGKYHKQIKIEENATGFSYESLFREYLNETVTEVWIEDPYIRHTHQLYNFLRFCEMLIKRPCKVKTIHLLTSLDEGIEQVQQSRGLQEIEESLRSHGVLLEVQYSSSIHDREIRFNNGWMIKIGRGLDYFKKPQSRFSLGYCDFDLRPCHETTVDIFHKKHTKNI
inactive: bafetinib -0.217 | [1] -0.006 | nilotinib -0.065 | [2] -0.035 | dasatinib 0.006 | [3] -0.101 | [4] 0.01 | [5] 0.009 | tipifarnib 0.098 | mubritinib -0.108

OGFOD2 (UniProt Q6N063)
Sequence of UniProt Q6N063 (Q6N063 whole entry, looked up): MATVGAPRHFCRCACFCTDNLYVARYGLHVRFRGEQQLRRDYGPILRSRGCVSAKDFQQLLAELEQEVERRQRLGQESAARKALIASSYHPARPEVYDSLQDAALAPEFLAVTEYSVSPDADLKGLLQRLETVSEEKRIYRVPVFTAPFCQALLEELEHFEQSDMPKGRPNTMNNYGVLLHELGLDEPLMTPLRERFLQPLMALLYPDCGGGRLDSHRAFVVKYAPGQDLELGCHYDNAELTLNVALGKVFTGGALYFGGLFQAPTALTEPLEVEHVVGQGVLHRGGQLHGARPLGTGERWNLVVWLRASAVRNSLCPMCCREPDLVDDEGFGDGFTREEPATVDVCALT
inactive: bafetinib 0.009 | [1] 0.171 | nilotinib 0.004 | [2] -0.007 | dasatinib -0.04 | [3] -0.023 | [4] -0.011 | [5] 0.132 | mubritinib 0.092

OGFR (UniProt Q9NZT2)
Sequence of UniProt Q9NZT2 (Q9NZT2 whole entry, looked up): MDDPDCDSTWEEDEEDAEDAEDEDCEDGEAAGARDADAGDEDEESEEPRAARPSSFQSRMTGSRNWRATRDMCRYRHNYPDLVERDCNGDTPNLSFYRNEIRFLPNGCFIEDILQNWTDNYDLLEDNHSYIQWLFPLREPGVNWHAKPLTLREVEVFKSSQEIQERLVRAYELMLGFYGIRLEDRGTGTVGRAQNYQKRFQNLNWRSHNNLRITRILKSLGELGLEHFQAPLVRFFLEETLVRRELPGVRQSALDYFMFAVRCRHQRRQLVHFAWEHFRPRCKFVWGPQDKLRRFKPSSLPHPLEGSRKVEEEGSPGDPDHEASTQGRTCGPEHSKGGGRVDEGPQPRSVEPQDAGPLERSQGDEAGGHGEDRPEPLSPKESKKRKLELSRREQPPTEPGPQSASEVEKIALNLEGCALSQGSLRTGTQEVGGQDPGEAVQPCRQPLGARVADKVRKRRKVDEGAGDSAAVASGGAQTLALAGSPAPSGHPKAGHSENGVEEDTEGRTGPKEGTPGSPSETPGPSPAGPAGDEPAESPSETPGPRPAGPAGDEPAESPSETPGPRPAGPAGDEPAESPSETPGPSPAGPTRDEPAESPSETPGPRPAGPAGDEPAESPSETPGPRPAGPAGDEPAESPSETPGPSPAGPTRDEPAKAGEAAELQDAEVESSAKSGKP
inactive: bafetinib -0.041 | [1] 0.114 | nilotinib -0.024 | [2] -0.093 | dasatinib -0.114 | [3] -0.008 | [4] 0.036 | [5] -0.002 | tipifarnib 0.025
active: mubritinib 0.328

OPHN1 (UniProt O60890)
inactive: bafetinib -0.035 | [1] -0.134 | nilotinib -0.088 | [2] 0.051 | dasatinib -0.04 | [3] 0.093 | [4] 0.028 | [5] 0.099 | mubritinib 0.035

NUP98 (UniProt P52948)
inactive: bafetinib -0.008 | [1] 0.018 | nilotinib -0.034 | [2] -0.062 | dasatinib -0.077 | [3] -0.044 | [4] -0.026 | [5] -0.075 | tipifarnib 0.005 | mubritinib 0

MTOR (UniProt P42345)
inactive: bafetinib -0.018 | [1] 0.014 | nilotinib -0.158 | [2] 0.068 | dasatinib -0.166 | [3] -0.069 | [4] 0.004 | [5] 0.037 | tipifarnib -0.12 | mubritinib 0.068

NAGPA (UniProt Q9UK23)
inactive: bafetinib -0.076 | [1] -0.142 | nilotinib -0.082 | [2] 0 | dasatinib 0.053 | [3] 0.014 | [4] 0.023 | tipifarnib 0.245 | mubritinib -0.091

NR2C2AP isoform 2 (UniProt Q86WQ0)
Sequence of UniProt Q86WQ0 (Q86WQ0 whole entry, looked up): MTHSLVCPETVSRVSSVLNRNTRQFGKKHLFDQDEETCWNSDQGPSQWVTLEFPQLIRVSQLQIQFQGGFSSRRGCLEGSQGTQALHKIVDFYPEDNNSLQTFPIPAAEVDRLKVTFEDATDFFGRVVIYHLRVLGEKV
inactive: bafetinib 0.037 | [1] 0.03 | nilotinib -0.072 | [2] 0.003 | dasatinib -0.095 | [3] -0.008 | [4] 0.028 | [5] -0.016 | tipifarnib 0.007 | mubritinib 0.072

NME2P1 (UniProt O60361)
Sequence of UniProt O60361 (O60361 whole entry, looked up): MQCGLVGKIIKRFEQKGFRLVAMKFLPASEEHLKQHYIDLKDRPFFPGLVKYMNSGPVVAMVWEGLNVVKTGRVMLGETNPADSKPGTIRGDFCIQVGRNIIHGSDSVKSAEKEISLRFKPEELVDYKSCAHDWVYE
inactive: bafetinib 0.058 | [1] 0.059 | nilotinib -0.236 | [2] -0.014 | [3] -0.107 | [4] -0.081 | [5] -0.013 | tipifarnib -0.055 | mubritinib 0.073
